BoNT-A LC inh2 – inhibitors of Botulinum neurotoxin A light chain protease | multiplex microsphere protease substrate cleavage, flow cytometry | inhibition, % at 10 µM | 360,000 tested, 0.17% active | AID 588499
Autofluor counter – compound fluorescence in toxin protease inhibitor counterscreen; compound autofluorescence counterscreen, microsphere flow cytometry; stronger effect = higher value; fluorescence intensity (concentration not given with the values); 360,000 tested, 3.1% active; AID 624483; in the data active = fluorescence intensity above about 16000; inconclusive = no clear call, values can overlap the other calls
3CLpro inhibitor – SARS-CoV 3CLpro protease inhibition | 290,000 tested, 0.14% active | P0C6X7 | recombinant SARS-CoV 3CLpro, quenched FRET peptide cleavage | inhibition, % at 6 µM | AID 1706; in the data active = inhibition above about 12%
Anthrax LF prot – inhibitors of Bacillus anthracis lethal factor protease | 360,000 tested, 0.12% active | inhibition, % at 10 µM | P15917 | multiplex microsphere protease cleavage assay, LF
VHR inh abs – blocks human VHR1 dual specificity phosphatase. P51452. recombinant VHR phosphatase, pNPP absorbance. 290,000 tested, 0.52% active. inhibition, % at 13.3 µM; in the data active = inhibition above about 50%
Target sequence (P51452 whole entry, looked up): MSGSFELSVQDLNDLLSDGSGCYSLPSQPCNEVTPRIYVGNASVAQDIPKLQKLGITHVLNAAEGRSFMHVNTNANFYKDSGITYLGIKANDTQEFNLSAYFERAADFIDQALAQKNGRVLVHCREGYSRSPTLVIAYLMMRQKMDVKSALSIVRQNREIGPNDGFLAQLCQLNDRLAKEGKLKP
BoNT-F LC inh – inhibitors of Botulinum neurotoxin F light chain protease. inhibition, % at 10 µM. Multiplex microsphere protease cleavage assay, flow cytometry. 360,000 tested, 0.22% active; in the data active = inhibition above about 35%, passing the limit was not always enough; inconclusive = no clear call, values can overlap the other calls
Each line names hits and unclear results; the compound was inactive in the other large screens. Most compounds without a hit are left out; they make up all but 3.9% or so of the library. Cut-off read from the data, not from the text of the source, unless noted: active = inhibition above about 30%; inconclusive = no clear call, values can overlap the other calls; inactive = below that.

CCn1c(NCc2ccccn2)nc2c1c(=O)n(C)c(=O)n2C	Autofluor counter 16824
CCS(=O)(=O)c1ccc2oc(Nc3cccc(OC)c3)nc2c1	none
Cc1ccc(CNC(=O)CCSCc2ccccc2C)cc1	none
O=c1[nH][nH]c2c(N=Cc3ccccc3O)ccc(F)c12	VHR inh abs 52
CSc1nc2nc(Cl)c(Cl)nc2[nH]1	none (no result: 3CLpro inhibitor, VHR inh abs)
CN1CCCN(C(=O)c2ccc(Br)cc2)CC1	none
NC(=S)NC(=O)c1ccccc1	none
Cc1cc2n(n1)C(c1ccsc1)Nc1ccccc1-2 (stereo not drawn)	none
CCN(CC)c1ccc2cc(-c3nnc(-c4ccccc4)o3)c(=O)oc2c1	none
CC1Cc2ccccc2N1C(=O)COC(=O)c1cccnc1Cl (stereo not drawn)	BoNT-A LC inh2 inconclusive, Autofluor counter 16252
CSc1ccccc1C(=O)NC1CCCCC1	Autofluor counter 22309
Cc1cc(=O)[nH]c(N2CCN(Cc3ccccc3)CC2)n1	none
COc1ccc(C)c(NC(=O)C2CC(=O)NC3=C2C(=O)CCC3)c1 (stereo not drawn)	none
O=C(NCCC(=O)N1CCN(S(=O)(=O)c2ccccc2Cl)CC1)Nc1ccccc1	none (no result: 3CLpro inhibitor, VHR inh abs)
CC(C)(C)C(=O)CN1C(=O)NC2(CCCc3ccccc32)C1=O (stereo not drawn)	none
CCCCCc1nnc(NC(=O)C2CCCO2)s1 (stereo not drawn)	Autofluor counter 20636
COc1ccc(CCNC(=O)[C@H](C)N2C(=O)N3CCc4c([nH]c5ccccc45)[C@@]3(C)C2=O)cc1	none
CCOn1c(-n2nc(C)cc2C)nc2ccccc2c1=O	Autofluor counter 20487
FC(F)(F)c1cccc(Cn2nnnc2-c2ccc(Cl)cc2)c1	Autofluor counter 22919
COc1ccc(OC)c(C2=NOC(C(=O)Nc3cccc(C(C)=O)c3)C2)c1 (stereo not drawn)	Autofluor counter 23110
CCOc1ccc(S(=O)(=O)NCc2ccc(OC)cc2)c2cccnc12	none
COc1ccc(-c2csc(C)n2)cc1	none
Cc1ccc(C)c(OCc2nc3ccc(S(=O)(=O)Nc4c(C)n(C)n(-c5ccccc5)c4=O)cc3[nH]2)c1	none
CC(NC(=O)c1cccs1)c1ccc2c(c1)OCO2 (stereo not drawn)	Autofluor counter 20040
O=c1oc2ccc3ccccc3c2cc1-c1nnc(-c2ccccc2)o1	none
O=[N+]([O-])c1cc(/C=N/O)ccc1Sc1ccccc1	none
CC(C)(C)OC(=O)C(C)(C)O/N=C(\C(=O)O)c1csc(N)n1	none
Cc1cc(NS(=O)(=O)c2ccc(NC(=O)c3ccco3)cc2)nc(C)n1	Autofluor counter 21969
Cc1ccc(-n2c(N)c(C(=O)N3CCCCC3)sc2=S)cc1	none (no result: BoNT-A LC inh2, Autofluor counter, Anthrax LF prot, BoNT-F LC inh)
O=C(CS(=O)(=O)Cc1ccccc1)NCc1ccccc1Cl	none
C[C@@H]1CN([C@@H](C)CO)C(=O)c2cc(NS(C)(=O)=O)ccc2O[C@@H](C)CCCCO[C@H]1CN(C)Cc1ccc2c(c1)OCO2	none (no result: 3CLpro inhibitor, VHR inh abs)
COc1cc(NC(=O)c2ccccc2)c(OC)cc1NC(=O)CN1C(=O)NC2(CCCCC2)C1=O	none (no result: 3CLpro inhibitor, VHR inh abs)
O=C(Nc1ccc(F)cc1F)c1cc(-c2ccco2)on1	BoNT-A LC inh2 inconclusive, Autofluor counter 23169
c1ccc(-c2nc3nonc3c3nc4ccccc4n23)cc1	none
CCn1c(Cn2nnc(-c3ccccc3)n2)nnc1SCC(=O)Nc1cccc(C(C)=O)c1	none
CCOc1nc(-c2ccc(OC)cc2)ccc1-c1noc(-c2ccncc2)n1	BoNT-A LC inh2 inconclusive, Autofluor counter 23147 (no result: 3CLpro inhibitor)
O=C1CC(=O)C(n2cncn2)C(c2cccc(Cl)c2)C1 (stereo not drawn)	Autofluor counter 21751
COc1ccc(OC)c(CC(=O)O)c1	BoNT-A LC inh2 inconclusive, Autofluor counter 23906
Cc1ccc(S(=O)(=O)N2CCCCC2C(=O)O)s1 (stereo not drawn)	none
CCOc1ccc(C(=O)Nc2ccc(S(=O)(=O)N3C[C@@H]4C[C@@H](C3)c3cccc(=O)n3C4)cc2)cc1	none (no result: 3CLpro inhibitor, VHR inh abs)
O=CNc1cc(-c2cccc(F)c2)cn2c(-c3ccc(F)c(Cl)c3)cnc12	none (no result: 3CLpro inhibitor, VHR inh abs)
CCN(CC)c1ccc(C=Nc2ccc(C)cc2C)c(O)c1	BoNT-A LC inh2 36.8
COc1ccc(-n2c(NCCN(C)C)nc3sc4c(c3c2=O)CCCCC4)cc1	Autofluor counter 22405
Cc1ccc(-n2c(N)c(C(N)=O)sc2=S)c(C)c1	Autofluor counter 18506
CC(C)(C)c1ccccc1OCCCCCNCCO	Autofluor counter 18177
Nc1nnc(-c2cc3c(ccc4ccccc43)oc2=O)s1	VHR inh abs 53.7 (no result: BoNT-A LC inh2, Autofluor counter, Anthrax LF prot, BoNT-F LC inh)
CN(C)C(=O)N1CCC(C(=O)NCc2ccccc2)CC1	none
Cn1c(CNC(=O)c2cccs2)nnc1SCC(=O)Nc1ccc(Cl)cc1	BoNT-A LC inh2 inconclusive, Autofluor counter 21585
COCCn1c(SCC(=O)N2CCCC2)nc2c(c1=O)SCC2	none (no result: 3CLpro inhibitor, VHR inh abs)
O=C(/C=C/c1ccccc1)N(Cc1cccc(Cl)c1)C1CCS(=O)(=O)C1 (stereo not drawn)	none
CCN(CC)CCCN=C(C)c1c(O)n(C2CCCCC2)c(=O)[nH]c1=O	Autofluor counter 16590
COc1ccccc1/C=c1\sc2nc(-c3cccs3)nn2c1=O	none (no result: BoNT-A LC inh2, Autofluor counter, Anthrax LF prot, VHR inh abs, BoNT-F LC inh)
Cc1ccc(/C=C/C(=O)Nc2nnc(SCc3ccc(C#N)cc3)s2)o1	VHR inh abs 60
C/C(=N\O)c1cc(Cl)cc(Cl)c1O	Anthrax LF prot 34, BoNT-F LC inh inconclusive
O=C1/C(=C/c2cc([N+](=O)[O-])ccc2Cl)N2CCC1CC2	Autofluor counter 16507
O=c1[nH]c2ccc([N+](=O)[O-])cc2nc1/C=C(\O)c1ccccc1	none
CCSc1nnc(NC(=O)C(CC)(C(F)(F)F)C(F)(F)F)s1	none
C=CCn1c(N)c(C(=O)NCCC2=CCCCC2)sc1=S	Autofluor counter 16404
COc1cc(CO)ccc1Oc1nnnn1-c1ccc(C(N)=O)cc1	Autofluor counter 16480
CCOC(=O)c1c(CN2CCOCC2)oc2ccc(OC)cc12	BoNT-A LC inh2 inconclusive, Autofluor counter 21090
O=[N+]([O-])c1cccc(/C=N/N=C\c2ccccc2)c1	VHR inh abs 60, BoNT-F LC inh inconclusive
O=C(OCc1nc2ccccc2s1)c1ccc(Br)s1	Autofluor counter 23134
Cc1ccc(-c2ccc(/C=C(\C#N)C(=O)Nc3cc(C)nn3-c3ccccc3)o2)cc1	none (no result: BoNT-A LC inh2, Autofluor counter, Anthrax LF prot, BoNT-F LC inh)
CCOC(=O)c1cccc(-n2c(-c3ccc(OC)cc3)nc3nc4ccccc4nc32)c1	none (no result: BoNT-A LC inh2, Autofluor counter, Anthrax LF prot, BoNT-F LC inh)
Cc1cc(N)ccc1NC(=O)CN1CCCC1	none

From PubChem
